Read-out in experiment [1]: Vascular cell adhesion molecule 1 (VCAM1), VCAM1 (gene 7412)
Briefly: BSK_4H_VCAM1: BioMAP Diversity Plus: 4H Assay for Vascular cell adhesion molecule 1 (VCAM1) Biomarker Activity (AID 2283033).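 As to outcome: cell-surface VCAM-1 protein measured by ELISA.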 As to conditions: primary human endothelial cells (HUVEC); actives raise or lower the signal. The method, boiled down:
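HUVEC, 24 h post-dose; VCAM-1 by ELISA. Bidirectional curve fit vs DMSO baseline. Parallel SRB total-protein stain (0.1% SRB after 10% TCA fixation, 560 nm) for cytotoxicity.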

Read-out in experiment [2]: Interferon-gamma inducible Protein 10 (IP10), CXCL10 (gene 3627)
Briefly: BSK_BE3C_IP10: BioMAP Diversity Plus: BE3C Assay for Interferon-gamma inducible Protein 10 (IP10) Biomarker Activity (AID 2283034). Particulars: primary human bronchial epithelial cells; actives raise or lower the signal. The method, boiled down: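 ELISA readout of IP-10 in BE3C system: primary human bronchial epithelial cells, 24 h post-dosing; bidirectional curve fit vs DMSO baseline.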

Read-out in experiment [3]: Monokine induced gamma interferon (MIG), CXCL9 (gene 4283)
Briefly: BSK_BE3C_MIG: BioMAP Diversity Plus: BE3C Assay for Monokine induced gamma interferon (MIG) Biomarker Activity (AID 2283035).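 As to outcome: MIG protein measured by ELISA in BE3C cultures after 24 h of dosing.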 As to conditions: primary human bronchial epithelial cells; actives raise or lower the signal. The gist of the method: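 Dose cells (human primary bronchial epithelial), incubate 24 h, quantify MIG by ELISA, then fit concentration–response in both directions relative to DMSO control.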

Read-out in experiment [4]: Transforming growth factor beta 1 (TGFb1), TGFB1 (gene 7040)
Briefly: BSK_BE3C_TGFb1: BioMAP Diversity Plus: BE3C Assay for Transforming growth factor beta 1 (TGFb1) Biomarker Activity (AID 2283036;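 also: TGF-b1 protein level measured by ELISA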). As to conditions: primary human bronchial epithelial cells; actives raise or lower the signal. The method, boiled down: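 Read-out: ELISA for TGF-b1 in primary human bronchial epithelial cultures, 24 h post-dose. Bidirectional curve fitting vs DMSO control; gain or loss of signal both scored.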

Read-out in experiment [5]: Plasminogen activator inhibitor-1 (PAI1), SERPINE1 (gene 5054)
Briefly: BSK_BE3C_PAI1: BioMAP Diversity Plus: BE3C Assay for Plasminogen activator inhibitor-1 (PAI1) Biomarker Activity (AID 2283037). As to conditions: primary human bronchial epithelial cells; actives raise or lower the signal. The gist of the method:
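ELISA read-out of PAI-1 from human bronchial epithelial primary cells, 24 h post-dosing; bidirectional curve fit vs DMSO baseline, gain or loss of signal scored.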

Read-out in experiment [6]: urokinase plasminogen activator (uPA), PLAU (gene 5328)
Briefly: BSK_BE3C_uPA: BioMAP Diversity Plus: BE3C Assay for urokinase plasminogen activator (uPA) Biomarker Activity (AID 2283038).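 As to outcome: uPA protein level quantified by ELISA in cell cultures; uPA read one day after compound addition.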 Particulars: primary human bronchial epithelial cells; actives raise or lower the signal. The gist of the method: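 Using confluent primary human lung bronchial epithelial cultures, we dosed chemicals, waited 24 h, then ran a uPA ELISA, fitting bidirectionally against DMSO.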

Read-out in experiment [7]: Urokinase-type plasminogen activator receptor (uPAR), PLAUR (gene 5329)
Briefly: BSK_BE3C_uPAR: BioMAP Diversity Plus: BE3C Assay for Urokinase-type plasminogen activator receptor (uPAR) Biomarker Activity (AID 2283039).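 As to outcome: uPAR protein level measured by ELISA on the cells; cells exposed to compound for one day before measurement.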 As to conditions: primary human bronchial epithelial cells; actives raise or lower the signal. The gist of the method: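 ELISA readout of uPAR on human lung primary bronchial epithelial cells, 24 h post-dosing. Bidirectional curve fit relative to DMSO vehicle baseline; gain or loss of signal both scored.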

Read-out in experiment [8]: Interleukin-6 (IL6), IL6 (gene 3569)
Briefly: BSK_CASM3C_IL6: BioMAP Diversity Plus: CASM3C Assay for Interleukin-6 (IL6) Biomarker Activity for (AID 2283040). As to conditions: primary human coronary artery smooth muscle cells; actives raise or lower the signal.

Read-out in experiment [9]: Tissue plasminogen activator (tPA), PLAT (gene 5327)
Briefly: BSK_BE3C_tPA: BioMAP Diversity Plus: BE3C Assay for Tissue plasminogen activator (tPA) Biomarker Activity (AID 2283041).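 As to outcome: tPA level quantified by ELISA one day after compound addition.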 As to conditions: primary human bronchial epithelial cells; actives raise or lower the signal. The method, boiled down: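 ELISA read-out of tPA on human primary bronchial epithelial cells, 24 h post-dosing; bidirectional fit vs DMSO negative control/baseline.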

Read-out in experiment [10]: Interleukin-8 (IL8), CXCL8 (gene 3576)
Briefly: BSK_CASM3C_IL8: BioMAP Diversity Plus: CASM3C Assay for Interleukin-8 (IL8) Biomarker Activity (AID 2283042).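 Also: IL-8 protein level quantified by ELISA.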 Particulars: primary human coronary artery smooth muscle cells; actives raise or lower the signal.

Read-out in experiment [11]: Human Leukocyte Antigen - DR isotype (HLADR), HLA-DRA (gene 3122)
Briefly: BSK_CASM3C_HLADR: BioMAP Diversity Plus: CASM3C Assay for Human Leukocyte Antigen - DR isotype (HLADR) Biomarker Activity (AID 2283043).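 Also: cell-surface HLA-DR protein level quantified by ELISA.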 As to conditions: primary human coronary artery smooth muscle cells; actives raise or lower the signal.

Read-out in experiment [12]: Macrophage colony-stimulating factor (MCSF), CSF1 (gene 1435)
Briefly: BSK_CASM3C_MCSF: BioMAP Diversity Plus: CASM3C Assay for Macrophage colony-stimulating factor (MCSF) Biomarker Activity (AID 2283044).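 Also: M-CSF protein amount quantified by ELISA after 24 h exposure.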 Particulars: primary human coronary artery smooth muscle cells; actives raise or lower the signal.

Read-out in experiment [13]: Low-density lipoprotein receptor (LDLR), LDLR (gene 3949)
Briefly: BSK_CASM3C_LDLR: BioMAP Diversity Plus: CASM3C Assay for Low-density lipoprotein receptor (LDLR) Biomarker Activity (AID 2283045).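 Also: LDLR protein level on the cell surface quantified by ELISA.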 As to conditions: primary human coronary artery smooth muscle cells; actives raise or lower the signal.

Experiment [14] in a line: BSK_CASM3C_Proliferation: Cell Proliferation Assessment in the BioMAP Diversity Plus: CASM3C Assay (AID 2283047).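 Also: sulforhodamine B total protein stain as relative cell number at 560 nm; sub-confluent cells exposed 48 h before staining; fitted both ways against DMSO so gain or loss of cell number.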 Particulars: primary human coronary artery smooth muscle cells.
Read-out in experiment [15]: Monokine induced gamma interferon (MIG), CXCL9 (gene 4283)
Briefly: BSK_CASM3C_MIG: BioMAP Diversity Plus: CASM3C Assay for Monokine induced gamma interferon (MIG) Biomarker Activity (AID 2283048).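 Also: MIG protein level measured by ELISA.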 As to conditions: primary human coronary artery smooth muscle cells; actives raise or lower the signal.

Read-out in experiment [16]: serum amyloid A (SAA), SAA1 (gene 6288)
Briefly: BSK_CASM3C_SAA: BioMAP Diversity Plus: CASM3C Assay for serum amyloid A (SAA) Biomarker Activity (AID 2283049).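 Also: SAA protein level quantified by ELISA.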 Particulars: primary human coronary artery smooth muscle cells; actives raise or lower the signal.

The nature of experiment [17]: BSK_CASM3C_SRB: Viability Assessment in the BioMAP Diversity Plus: CASM3C Assay (AID 2283050).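 Also: total protein by SRB staining as cytotoxicity measure in parallel cultures; cells exposed to compound for 24 h.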 As to conditions: primary human coronary artery smooth muscle cells.
Read-out in experiment [18]: Thrombomodulin, THBD (gene 7056)
Briefly: BSK_CASM3C_Thrombomodulin: BioMAP Diversity Plus: CASM3C Assay for Thrombomodulin Biomarker Activity (AID 2283051).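 Also: thrombomodulin protein level measured by ELISA 24 h after dosing.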 As to conditions: primary human coronary artery smooth muscle cells; actives raise or lower the signal.

Read-out in experiment [19]: Tissue Factor, F3 (gene 2152)
Briefly: BSK_CASM3C_TissueFactor: BioMAP Diversity Plus: CASM3C Assay for Tissue Factor Biomarker Activity (AID 2283052).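 Also: cell surface tissue factor protein level read by ELISA.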 Particulars: primary human coronary artery smooth muscle cells; actives raise or lower the signal.

Read-out in experiment [20]: Monocyte Chemoattractant Protein-1 (MCP1), CCL2 (gene 6347)
Briefly: BSK_CASM3C_MCP1: BioMAP Diversity Plus: CASM3C Assay for Monocyte Chemoattractant Protein-1 (MCP1) Biomarker Activity (AID 2283046).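 Also: MCP-1 level quantified by ELISA 24 h after dosing.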 Particulars: primary human coronary artery smooth muscle cells; actives raise or lower the signal.

Where “and” joins values, the source holds several entries; their conditions need not be identical. Identical values can stand only once. Some compounds were tested as several samples or in several runs, with calls that do not always agree. Calls of active or inactive are those of the source. The calls were made as follows: active = hit-call score of the fitted dose curve at least 0.9, where 1 is the maximum; inactive = score below 0.9.

The AC50 is the midpoint of the concentration-response curve, whichever way the signal moves. In the case of `NC(=NCCCCCCN=C(N)/N=C(\N)Nc1ccc(Cl)cc1)/N=C(\N)Nc1ccc(Cl)cc1`, the concentration at half-maximal activity (AC50) was 5.68 µM (active) in experiment [1]; 4.26 µM (active) in experiment [2]; 11.9 µM (active) in experiment [3]; 1.46 µM (active) in experiment [5]; 3.31 µM (active) in experiment [6]; 3.1 µM (active) in experiment [7]. For the same molecule, the AC50 is 7.19 µM (active) in experiment [8]; 1.37 µM (active) in experiment [9]; 9.32 µM (active) in experiment [10]; 6.06 µM (active) in experiment [11]; 7.55 µM (active) in experiment [12]; 5.55 µM (active) in experiment [13]. The concentration at half-maximal activity (AC50) is 4.91 µM (active) in experiment [14]; 13.2 µM (active) in [15]; 5.67 µM (active) in experiment [16]; 4.9 µM (active) in experiment [17]; 4.64 µM (active) in experiment [18]; 2.1 µM (active) in experiment [19]. In addition, the result in [4] was inactive.
Consider `O=P(O)(O)CCC(F)(F)C(F)(F)C(F)(F)C(F)(F)C(F)(F)C(F)(F)C(F)(F)C(F)(F)F`, for which the result in [1], in experiment [2], in experiment [3], in experiment [5], in experiment [6] and in experiment [7] was inactive. Moreover, the outcome in [8], in experiment [10], in experiment [11], in [12], in [13] and in experiment [20] was inactive. Moreover, the outcome in experiment [14], in experiment [15], in experiment [16], in experiment [17], in experiment [18] and in experiment [19] was inactive. Also, the concentration at half-maximal activity (AC50) is 1.08 µM (active) and 5.14 µM (active) in experiment [9]; 9.07 µM (active) in [14].
For `O=C(O)CCC(F)(F)C(F)(F)C(F)(F)C(F)(F)C(F)(F)F`, the result in [1], in experiment [2], in experiment [3], in experiment [5], in experiment [6] and in [7] was inactive. Besides, the result in [8], in [9], in experiment [10], in experiment [11], in [12] and in [13] was inactive. The outcome in [20], in [14], in experiment [15], in experiment [16], in experiment [17] and in [18] was inactive. For the same molecule, the result in [19] was inactive.
With `CCCCC(CC)C(=O)OCCOCCOCCOCCOC(=O)C(CC)CCCC` (configuration not stated), the result in experiment [1], in [2], in experiment [3], in [4], in [5] and in experiment [6] was inactive. The outcome in experiment [7], in [9], in experiment [10], in [11], in experiment [12] and in [13] was inactive. The result in experiment [20], in experiment [14], in [15], in experiment [16], in experiment [17] and in experiment [18] was inactive. Besides, the outcome in experiment [19] was inactive. Moreover, the AC50 in [8] is 11.3 µM (active).
Turning to `CCCCCCCCCCCCCCCCCC[N+](C)(C)Cc1ccccc1`, the half-maximal activity concentration (AC50) is 2.8 µM (active) in experiment [1]; 4.27 µM (active) in experiment [2]; 5.77 µM (active) in experiment [3]; 10 µM (active) in experiment [6]; 4.87 µM (active) in experiment [8]; 12.6 µM (active) in [10]. Also, the AC50 in experiment [11] was 3.45 µM (active); in experiment [12] it was 5.5 µM (active); in experiment [13], 6.53 µM (active); in experiment [20] it was 5.29 µM (active); in experiment [14] it was 2.74 µM (active); in experiment [15] it was 15.4 µM (active). Also, the AC50 was 2.72 µM (active) in [16], 2.75 µM (active) in [17], 2.56 µM (active) in experiment [18] and 0.296 µM (active) in [19]. In addition, the result in experiment [4], in [5], in [7] and in [9] was inactive.
On to `O=C(O)CCC(F)(F)C(F)(F)C(F)(F)C(F)(F)C(F)(F)C(F)(F)F`, for which the outcome in [1], in experiment [2], in [3], in experiment [5], in experiment [6] and in experiment [7] was inactive. Moreover, the outcome in experiment [8], in experiment [9], in experiment [10], in experiment [11], in experiment [12] and in experiment [13] was inactive. The result in [20], in [14], in [15], in [16], in experiment [17] and in [18] was inactive. Also, the result in experiment [19] was inactive.

The values are drawn from PubChem BioAssay (EPA / NIEHS).
